Bioassay records (PubChem BioAssay)
AmpC inh detg – AmpC beta-lactamase inhibition with detergent present. actives 0.041% (n = 370,000). P00811. Potency, µM (highest dose often 114 µM), for inactives: at the highest dose activity change, negative = inhibition, hits mostly inhibitors. AmpC hydrolysis of nitrocefin, absorbance 480 nm, 0.01% Triton;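 further: 0% = no-compound wells and -100% = no-enzyme wells; nearly all actives have a fitted effect of over 25% in size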
Target sequence (P00811 whole entry, looked up): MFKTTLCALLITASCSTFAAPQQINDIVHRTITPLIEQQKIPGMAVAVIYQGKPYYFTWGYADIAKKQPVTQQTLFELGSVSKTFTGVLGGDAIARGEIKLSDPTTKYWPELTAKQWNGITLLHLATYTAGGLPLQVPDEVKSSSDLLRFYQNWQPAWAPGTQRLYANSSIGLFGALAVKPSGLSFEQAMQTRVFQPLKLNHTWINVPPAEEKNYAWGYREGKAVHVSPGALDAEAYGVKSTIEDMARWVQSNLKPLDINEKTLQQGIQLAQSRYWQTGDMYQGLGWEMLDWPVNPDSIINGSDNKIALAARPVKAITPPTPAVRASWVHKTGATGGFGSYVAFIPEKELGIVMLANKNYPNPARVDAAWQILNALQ
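20 mM phosphate pH 7.0 + 0.01% (detergent screen) or 0.0001% Triton X-100; 5.3 nM AmpC reagent; cpd preinc 15 min RT; nitrocefin (800 uM stock) to start; A480 q20 s × 4 min; Activity was normalised to no-enzyme and no-compound control wells.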
AmpC inh no detg – inhibitors of E. coli AmpC beta-lactamase without detergent. P00811. Potency, µM (doses to about 57.1 µM), without a hit: top-dose activity change, negative = inhibition, hits mostly inhibitors. actives 0.52% (n = 330,000). AmpC nitrocefin hydrolysis, absorbance 480 nm, 0.0001% Triton;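 further: plate controls were no compound for no effect and no enzyme for full effect; nearly all actives have a fitted effect of over 20% in size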
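20 mM phosphate pH 7.0 + 0.01% (detergent screen) or 0.0001% Triton X-100; 5.3 nM AmpC reagent; cpd preinc 15 min RT; nitrocefin (800 uM stock) to start; A480 q20 s × 4 min; Activity was normalised to no-enzyme and no-compound control wells.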
Sm TGR block – S. mansoni TGR enzyme inhibition; Q962Y6; actives 3% (n = 360,000); purified TGR, DTNB reduction, TNB absorbance 405 nm; AID 485364; Potency, µM (series often up to 114 µM), inactives show at the highest dose activity change, negative = inhibition, actives largely listed as inhibitors; further: on the % scale 0 is the no-effect control and ±100 the full control effect; nearly all actives have a fitted effect of over 60% in size
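First, TGR (20 nM dispensed) and NADPH were mixed with compound. Second, a 15 min room-temperature incubation followed. Third, further NADPH and then DTNB were added to start the reaction. Finally, TNB absorbance was monitored kinetically.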
Pf growth 48h – P. falciparum growth inhibition at 48 hours (one generation); P. falciparum luciferase growth in erythrocytes, 48 h; Potency, µM (titrated, usually from 28.7 µM), inactives show top-dose activity change, negative = inhibition, most hits filed as inhibitors; actives 5.9% (n = 310,000); AID 504832; further: on the % scale 0 is the no-effect control and ±100 the full control effect
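Erythrocytes infected with P. falciparum carrying an integrated firefly luciferase reporter (2% hematocrit, 0.1% parasitemia final) were exposed to compounds in RPMI 1640 with 0.5% Albumax at 37 C, 5% CO2. Growth inhibition was scored as reduced luminescence.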
Pf growth 96h – P. falciparum growth inhibition at 96 hour, primary screen for plastid delayed-death inhibitors; P. falciparum luciferase reporter growth, 96 h; Potency, µM (titrated, usually from 28.7 µM), for the others: at the highest dose activity change, negative = inhibition, most hits filed as inhibitors; actives 6.9% (n = 320,000); AID 504834; further: on the % scale 0 is the no-effect control and ±100 the full control effect
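Readout is luminescence from an integrated firefly luciferase in P. falciparum. Red cells, 2% hematocrit and 0.05% parasitemia final, were cultured with compound through two parasite generations (96 hours) at 37 C, 5% CO2.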
SARS PLpro yeast – blocks SARS-CoV papain-like protease in a yeast assay; S. cerevisiae expressing SARS-CoV PLpro, growth rescue; actives 0.19% (n = 330,000); Potency, µM (top dose mostly 32.9 µM), for the others: at the top dose activity, positive = growth rescue, actives largely listed as activators; AID 485353; calls by dose curve; further: 0% is about no effect; nearly all actives have a fitted effect of over 55% in size
Active calls of the source: *. Most compounds without a hit are left out; they make up all but 12% or so of the library. Unless noted, the call rests on the fitted dose curve; in most records, active means well fitted curve in the direction sought with a large enough effect; inconclusive means small, poorly fitted or top-dose-only effect, or another doubt; inactive means no such curve, though single readings can be large; an effect the other way counts as inactive or inconclusive. Potency means the concentration at half of the fitted maximal effect.

For CCSc1ccc2nnc(-c3ccc(F)cc3)n2n1 the results were AmpC inh detg 3%, AmpC inh no detg 0.4µM*, Sm TGR block 2%, Pf growth 48h -15%, Pf growth 96h -21% and SARS PLpro yeast -9%.
Screening COC(=O)/C(=N/Nc1ccccc1)N1CCCc2ccccc21 returned AmpC inh detg -1%, AmpC inh no detg -8%, Sm TGR block 9%, Pf growth 48h -11%, Pf growth 96h 10µM* and SARS PLpro yeast 9%.
`O=C(NCCc1ccccc1)C1CCC(=O)N(Cc2cccc(C(F)(F)F)c2)C1` (configuration not stated) gave AmpC inh detg 0%, AmpC inh no detg 145%, Sm TGR block 89µM*, Pf growth 48h 2%, Pf growth 96h -18% and SARS PLpro yeast -7%.
`Cc1cc(C)cc(NS(=O)(=O)c2ccc3[nH]cc(C(=O)NCc4ccccc4Cl)c(=O)c3c2)c1` gave AmpC inh detg -2% and Sm TGR block 2%.
For COc1ccccc1N(CC(=O)NC1CCCC1)S(=O)(=O)c1cccc(C(F)(F)F)c1 the results were AmpC inh detg 0%, AmpC inh no detg 78%, Sm TGR block 1%, Pf growth 48h 13µM*, Pf growth 96h inconclusive and SARS PLpro yeast 7%.
CCC(=O)N1CCN(c2nnc(-c3ccccc3)c3ccccc23)CC1 was read as AmpC inh detg -11%, AmpC inh no detg 5%, Sm TGR block -7%, Pf growth 48h -15%, Pf growth 96h -24% and SARS PLpro yeast 2%.
Screening C/C=C/Cn1c(N(C)Cc2ccccc2)nc2c1c(=O)[nH]c(=O)n2C returned AmpC inh detg -2%, AmpC inh no detg -7%, Sm TGR block 1%, Pf growth 48h inconclusive, Pf growth 96h 8.3µM* and SARS PLpro yeast -12%.
`Cc1cc(NC(=O)c2cccc(S(=O)(=O)N3CCC(C)CC3)c2)no1` gave AmpC inh detg -20%, AmpC inh no detg -35%, Sm TGR block -2%, Pf growth 48h inconclusive, Pf growth 96h 117% and SARS PLpro yeast -4%.
For Cc1ccc(CNC(=O)c2cc(Sc3ccc(F)cc3F)nc3ccccc23)cc1 the results were AmpC inh detg 5% and Sm TGR block 4%.
`O=C(CCCCn1c(=O)c2ccccc2n(Cc2ccc(Cl)cc2)c1=O)NCc1ccco1` gave AmpC inh detg inconclusive, AmpC inh no detg 37%, Sm TGR block 2%, Pf growth 48h 12µM*, Pf growth 96h 25% and SARS PLpro yeast 7%.
`COc1ccc(-c2[nH]ncc2CN(C)Cc2cnccn2)c(OC)c1` gave AmpC inh detg 7%, AmpC inh no detg -14%, Pf growth 48h 6%, Pf growth 96h 5% and SARS PLpro yeast 0%.
COc1ccccc1NS(=O)(=O)c1ccc(C(=O)N2CC(C)OC(C)C2)cc1 (configuration not stated) was read as AmpC inh detg inconclusive, AmpC inh no detg -3%, Sm TGR block 0%, Pf growth 48h inconclusive, Pf growth 96h -26% and SARS PLpro yeast 0%.
COc1ccc(C)cc1NC(=O)C1CCCN(S(=O)(=O)c2cnc[nH]2)C1 (configuration not stated) was read as AmpC inh detg inconclusive, AmpC inh no detg -8%, Sm TGR block -6%, Pf growth 96h 12µM* and SARS PLpro yeast 3%.
`N/C(=N\OC(=O)c1ccccc1F)c1cccc([N+](=O)[O-])c1` gave AmpC inh detg 6%, AmpC inh no detg -9%, Sm TGR block 2%, Pf growth 48h 146%, Pf growth 96h 12µM* and SARS PLpro yeast 5%.
Screening Cn1c(-c2ccc(S(=O)(=O)N3CCCC3)cc2)csc1=Nc1ccc(Cl)c(Cl)c1 returned AmpC inh detg 11% and Sm TGR block 8.9µM*.
